Compounds without any hit were thinned out: in the full panel of roughly 83,000, 20% have a hit.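 For each line, cells grew in 96-well plates with the test compound present at a single concentration for 48 hours.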 Values without a mark were called inactive. Active and inactive are the calls of the source. The calls were made as follows: active = growth percent below 10; inactive = the rest.
What was measured:
Assay in all cases: NCI-60 one-dose screen, 48 h (100 = growth as untreated, 0 = no growth, -100 = all killed)
Conditions in all cases: 10 µM unless noted
RPMI-8226 leukemia = system: RPMI-8226 leukemia
OVCAR-8 ovarian = system: OVCAR-8 ovarian
OVCAR-4 ovarian = system: OVCAR-4 ovarian
SK-OV-3 ovarian = system: SK-OV-3 ovarian
IGROV1 ovarian = system: IGROV1 ovarian
OVCAR-3 ovarian = system: OVCAR-3 ovarian
HS 578T breast = system: HS 578T breast
NCI/ADR-RES ovarian = system: NCI/ADR-RES ovarian
OVCAR-5 ovarian = system: OVCAR-5 ovarian
T-47D breast = system: T-47D breast

SMILES | growth (RPMI-8226 leukemia) | growth (OVCAR-8 ovarian) | growth (OVCAR-4 ovarian) | growth (SK-OV-3 ovarian) | growth (IGROV1 ovarian) | growth (OVCAR-3 ovarian) | growth (HS 578T breast) | growth (NCI/ADR-RES ovarian) | growth (OVCAR-5 ovarian) | growth (T-47D breast)
Cc1cc(C(C)(C)C)cc(C)c1CC1=NCCN1 | 114% | 107% | 117% | 124% | 108% | 112% | 102% | 101% | – | –
O=C1CC(C(F)(F)F)=NN1C(=O)c1nn(-c2ccc(Cl)cc2)cc1O | 71.6% | 71.9% | – | 75.4% | 88.7% | 65.7% | 106% | 72.4% | 87.6% | 84.8%
COc1ccc(/C=N\Nc2ccc([N+](=O)[O-])cn2)cc1OC | 40% | 14.6% | – | 36.8% | 23.2% | 47% | 47.8% | 65% | 22.2% | -7.26% (active)
C=C(C[C@@](O)(C(=O)Oc1ccccc1)C(=O)C1CCCCC1)c1ccccc1 | 92% | 101% | – | 105% | 110% | 106% | 106% | 101% | 103% | 96.2%
O=C(Nc1ncc([N+](=O)[O-])s1)c1cccc([N+](=O)[O-])c1 | -6.2% (active) | 43.1% | – | 64.1% | – | 21.3% | 49.2% | 39.9% | 87.6% | 24.7%
COc1ccc(-c2cc(Cc3cccs3)c(=O)n(Cn3ccc4ccccc43)n2)cc1 | 88% | 99.2% | – | 106% | 124% | 111% | 112% | 107% | 99.9% | 109%
CCN(CC)c1ccc(N=Nc2cc(Cl)ccc2Cl)c(NC(=O)CCC(=O)O)c1 | 97.6% | 89.2% | – | 97.5% | 92.2% | 96.8% | 95.1% | 95.5% | 92.5% | 90.2%
CCC(CC)NCCCCCNc1cc(OC)cc2cccnc12 | 115% | 93.5% | – | 97.7% | 111% | 83.3% | 91.2% | 83.3% | 88.9% | 73.8%
Cc1cc(C(=O)O)c(C)cc1C(=O)O | 102% | 104% | – | 106% | 85.3% | 136% | 122% | 105% | 96% | 104%
COc1ccc(OC)c2c1[nH]c(=O)c1c3ccccc3cn21 | -21.8% (active) | -80.7% (active) | – | -86% (active) | -60.7% (active) | – | – | -6.09% (active) | -45.1% (active) | -48.3% (active)
O=C(Nc1ccc(Cl)cc1)Nc1ccc(Nc2nncc3ccccc23)cc1 | 8.62% (active) | 18.2% | – | 38.2% | 39.7% | 17.6% | 58.3% | 36.2% | 85.6% | -6.32% (active)
Cn1cc(-c2nc(-c3c[nH]c4ncccc34)cs2)c2cccnc21 | 67.1% | 82.9% | – | 62% | 61.5% | 82.6% | – | 44.7% | 83.6% | 51.4%
CC[C@]1(O)CC2CN(CCc3c([nH]c4ccccc34)[C@@](C(=O)OC)(c3cc4c(cc3OC)N(C)[C@H]3[C@@](O)(C(=O)OC)[C@H](OC(C)=O)[C@]5(CC)C=CCN6CC[C@]43[C@@H]65)C2)C1 (stereo partly specified) | 2.81% (active) | 12.6% | 33.2% | 6.74% (active) | 15.9% | -56% (active) | 29.7% | -17.4% (active) | – | –
CCC(O)C(C)(C)C (stereo unspecified) | 122% | 103% | – | 110% | – | 123% | 95.8% | 97.7% | 114% | –
O=[P@@]1(c2ccccc2)O[C@H](COCc2ccccc2)[C@@H](OCc2ccccc2)[C@H](OCc2ccccc2)[C@H]1NCc1ccccc1 | 5.97% (active) | 23.7% | – | 41.7% | – | 18.6% | 49.9% | 12.5% | 11.8% | 15.9%
CC(=O)NCCSC(=O)C(=O)SCCNC(C)=O | 102% | 112% | – | 114% | – | 115% | 119% | 100% | 95.8% | 105%

SMILES | growth (RPMI-8226 leukemia) | growth (OVCAR-8 ovarian) | growth (OVCAR-4 ovarian) | growth (SK-OV-3 ovarian) | growth (IGROV1 ovarian) | growth (OVCAR-3 ovarian) | growth (HS 578T breast) | growth (NCI/ADR-RES ovarian) | growth (OVCAR-5 ovarian) | growth (T-47D breast)
CC[N+](CC)(CCOCCOCC[N+](CC)(CC)Cc1ccc([N+](=O)[O-])cc1)Cc1ccc([N+](=O)[O-])cc1 | 96.6% | 103% | – | 112% | – | 116% | 133% | 98.9% | 98.8% | 95.3%
CSC1=Nc2c(c(C)c(-c3ccccc3)n2CCCN2CCCCC2)C2=NC(=O)C[C@H](C)N12 | -51.1% (active) | 44.6% | – | 26.9% | 22.6% | 24.5% | 11% | 82.4% | 83.1% | -2.25% (active)
COc1ccc(-c2cncn2-c2ccc(-c3nc4cc(OC)c(OC)c(OC)c4s3)cc2)cc1N | 62.2% | 37.1% | – | 103% | 58.8% | 44.2% | 74.7% | 52.4% | 96.4% | 50.5%
CCCCCCCCCCCCCCCCCc1nccn1CCO | 82.3% | 80% | – | 94.6% | 68.5% | 86.2% | 83.4% | 59.9% | 71.4% | 47.1%
COc1ccc(-c2nn(-c3cccc(Cl)c3)cc2C2CC(c3ccccc3)=NN2C(C)=O)cc1 (stereo unspecified) | – | 56.3% | 23.3% | 32.2% | 57% | 80.6% | 43.2% | 74.3% | 80.9% | –
O=C(Cn1ccnc1)NC(c1ccccc1)c1ccccc1 | – | 102% | 105% | 114% | 106% | 116% | 102% | 102% | 83.5% | 101%
ClC1=C(Cl)C(=C2C(Cl)=C(Cl)C(Cl)=C2Cl)C(Cl)=C1Cl | – | 97.7% | 100% | 91.6% | 108% | 114% | 94.1% | 105% | 115% | 79.5%
CCOC(=O)C(Cc1ccccc1)(C(=O)OCC)C(Br)C(=O)c1ccccc1 (stereo unspecified) | – | 81.4% | 39.8% | 92.2% | 75.1% | 61.3% | 83.1% | 85.1% | 98.1% | –
Oc1ccc(-c2nn(-c3ccccc3)cc2-c2nc3ccccc3s2)cc1 | – | 93.5% | 86.2% | 99% | 80.9% | 85.3% | 92.4% | 81.1% | 108% | 53%
O=C(/C(=C/c1ccc([N+](=O)[O-])cc1)c1ccccc1)c1ccccc1 | – | 8.51% (active) | 57.8% | 92.7% | 74.1% | 16.4% | 57.9% | 46.5% | 76.3% | 72%
CO[C@H]1/C=C/O[C@@]2(C)Oc3c(C)c(O)c4c(O)c(c(/C=N/N5CCN(C)CC5)c(O)c4c3C2=O)NC(=O)/C(C)=C\C=C\C(C)[C@H](O)[C@@H](C)[C@@H](O)[C@@H](C)[C@@H](OC(C)=O)[C@@H]1C (stereo partly specified) | 108% | 100% | 103% | 113% | 105% | 107% | 109% | 105% | – | 107%
Clc1ccccc1[C@@H]1C[C@@H]2Cc3cc(Br)c4ccccc4c3N1O2 | – | 61.1% | 49.9% | 38.5% | 48.7% | -8.24% (active) | 28.4% | 15.4% | 70.9% | 65.3%
C=C(C)[C@@H]1C[C@H](O)Cc2cc(Cl)cc(Cl)c2N1 | – | 99.6% | 103% | 101% | 105% | 108% | 100% | 102% | 81.9% | 99.3%
COc1cc(/C=C/C(=O)Nc2ccc3c(c2)/C(=C\c2cccn2C)C(=O)N3)cc(OC)c1OC | – | 37% | 50.3% | 81.5% | 60.4% | 41.7% | 4.35% (active) | 84.2% | 99.5% | 15%
CCN1C2=C(SC(=S)C1=C1SC(C(=O)OC)=C(C(=O)OC)S1)SC(=Nc1ccc(OC)cc1)C2=O | – | -21.7% (active) | 5.88% (active) | 61% | -58.3% (active) | -61% (active) | 26.2% | -12.2% (active) | -24.6% (active) | 12.7%
